Results: PubChem BioAssay (EPA / NIEHS)
Active and inactive are the calls of the source. How the source made its calls: active means hit-call score of the fitted dose curve at least 0.9, where 1 is the maximum; inactive means score below 0.9.

Legend:
[1] = read-out: Vascular endothelial growth factor receptor 2 (Homo sapiens) (UniProt P35968); assay: BSK_4H_VEGFRII: BioMAP Diversity Plus: 4H Assay for Vascular endothelial growth factor receptor 2 (VEGFR2) Biomarker Activity (AID 2283031); conditions: primary human endothelial cells (HUVEC); actives raise or lower the signal;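 on AC50: cell-surface VEGFR2 protein level quantified by ELISA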
Outline: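 In this multiplexed HUVEC system, biomarker ELISA was performed after 24 h chemical exposure. Parallel SRB staining (TCA fixation, 560 nm) tracked cytotoxicity; DMSO served as baseline.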

[2] = read-out: Vascular cell adhesion molecule 1 (VCAM1), VCAM1 (gene 7412); assay: BSK_4H_VCAM1: BioMAP Diversity Plus: 4H Assay for Vascular cell adhesion molecule 1 (VCAM1) Biomarker Activity (AID 2283033); conditions: primary human endothelial cells (HUVEC); actives raise or lower the signal
Outline: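 ELISA read-out of VCAM-1 on human umbilical vein endothelium 24 hours after chemical dosing; gain or loss of signal was fitted relative to DMSO, with sulforhodamine B staining of parallel cultures flagging overt cytotoxicity.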

[3] = read-out: Interferon-gamma inducible Protein 10 (IP10), CXCL10 (gene 3627); assay: BSK_BE3C_IP10: BioMAP Diversity Plus: BE3C Assay for Interferon-gamma inducible Protein 10 (IP10) Biomarker Activity (AID 2283034); conditions: primary human bronchial epithelial cells; actives raise or lower the signal
Outline: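 Chemical is dosed onto human lung bronchial epithelial primary cells, cultures are incubated 24 h, and IP-10 is then quantified by ELISA. Gain or loss of signal is fitted in both directions relative to DMSO.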

[4] = read-out: Monokine induced gamma interferon (MIG), CXCL9 (gene 4283); assay: BSK_BE3C_MIG: BioMAP Diversity Plus: BE3C Assay for Monokine induced gamma interferon (MIG) Biomarker Activity (AID 2283035); conditions: primary human bronchial epithelial cells; actives raise or lower the signal;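 further: MIG protein measured by ELISA in BE3C cultures after 24 h of dosing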
Outline: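 ELISA read-out of MIG in human lung bronchial epithelial primary cultures, 24 h post-dosing. Bidirectional curve fit vs DMSO baseline.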

[5] = read-out: Transforming growth factor beta 1 (TGFb1), TGFB1 (gene 7040); assay: BSK_BE3C_TGFb1: BioMAP Diversity Plus: BE3C Assay for Transforming growth factor beta 1 (TGFb1) Biomarker Activity (AID 2283036;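 further: TGF-b1 protein level measured by ELISA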); conditions: primary human bronchial epithelial cells; actives raise or lower the signal
Outline: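 Primary human lung bronchial epithelial cells; compound exposure 24 h; TGF-b1 by ELISA; bidirectional fit, DMSO baseline. Parallel SRB total-protein staining for cytotoxicity.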

[6] = read-out: Plasminogen activator inhibitor-1 (PAI1), SERPINE1 (gene 5054); assay: BSK_BE3C_PAI1: BioMAP Diversity Plus: BE3C Assay for Plasminogen activator inhibitor-1 (PAI1) Biomarker Activity (AID 2283037); conditions: primary human bronchial epithelial cells; actives raise or lower the signal
Outline: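 Primary human lung bronchial epithelial cells; chemical dosing; 24 h; PAI-1 measured by ELISA; bidirectional fit referenced to DMSO as negative control.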

[7] = read-out: urokinase plasminogen activator (uPA), PLAU (gene 5328); assay: BSK_BE3C_uPA: BioMAP Diversity Plus: BE3C Assay for urokinase plasminogen activator (uPA) Biomarker Activity (AID 2283038); conditions: primary human bronchial epithelial cells; actives raise or lower the signal;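 further: uPA protein level quantified by ELISA in cell cultures; uPA read one day after compound addition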
Outline: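 Using confluent primary human lung bronchial epithelial cultures, we dosed chemicals, waited 24 h, then ran a uPA ELISA, fitting bidirectionally against DMSO.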

[8] = read-out: Urokinase-type plasminogen activator receptor (uPAR), PLAUR (gene 5329); assay: BSK_BE3C_uPAR: BioMAP Diversity Plus: BE3C Assay for Urokinase-type plasminogen activator receptor (uPAR) Biomarker Activity (AID 2283039); conditions: primary human bronchial epithelial cells; actives raise or lower the signal
Outline: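 Human bronchial epithelial primary cells; chemical exposure 24 h; uPAR by ELISA; bidirectional fit vs DMSO control.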

[9] = read-out: Interleukin-6 (IL6), IL6 (gene 3569); assay: BSK_CASM3C_IL6: BioMAP Diversity Plus: CASM3C Assay for Interleukin-6 (IL6) Biomarker Activity for (AID 2283040); conditions: primary human coronary artery smooth muscle cells; actives raise or lower the signal
[10] = read-out: Tissue plasminogen activator (tPA), PLAT (gene 5327); assay: BSK_BE3C_tPA: BioMAP Diversity Plus: BE3C Assay for Tissue plasminogen activator (tPA) Biomarker Activity (AID 2283041); conditions: primary human bronchial epithelial cells; actives raise or lower the signal
Outline: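 Primary human lung bronchial epithelial cultures receive test chemical; after 24 h, tPA is quantified by ELISA, and gain or loss of signal is fitted bidirectionally relative to DMSO baseline.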

[11] = read-out: Interleukin-8 (IL8), CXCL8 (gene 3576); assay: BSK_CASM3C_IL8: BioMAP Diversity Plus: CASM3C Assay for Interleukin-8 (IL8) Biomarker Activity (AID 2283042); conditions: primary human coronary artery smooth muscle cells; actives raise or lower the signal;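 further: IL-8 protein level quantified by ELISA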
[12] = read-out: Human Leukocyte Antigen - DR isotype (HLADR), HLA-DRA (gene 3122); assay: BSK_CASM3C_HLADR: BioMAP Diversity Plus: CASM3C Assay for Human Leukocyte Antigen - DR isotype (HLADR) Biomarker Activity (AID 2283043); conditions: primary human coronary artery smooth muscle cells; actives raise or lower the signal;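 further: cell-surface HLA-DR protein level quantified by ELISA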
[13] = read-out: Macrophage colony-stimulating factor (MCSF), CSF1 (gene 1435); assay: BSK_CASM3C_MCSF: BioMAP Diversity Plus: CASM3C Assay for Macrophage colony-stimulating factor (MCSF) Biomarker Activity (AID 2283044); conditions: primary human coronary artery smooth muscle cells; actives raise or lower the signal;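 further: M-CSF protein amount quantified by ELISA after 24 h exposure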
[14] = read-out: Low-density lipoprotein receptor (LDLR), LDLR (gene 3949); assay: BSK_CASM3C_LDLR: BioMAP Diversity Plus: CASM3C Assay for Low-density lipoprotein receptor (LDLR) Biomarker Activity (AID 2283045); conditions: primary human coronary artery smooth muscle cells; actives raise or lower the signal;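 further: LDLR protein level on the cell surface quantified by ELISA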
[15] = read-out: Monocyte Chemoattractant Protein-1 (MCP1), CCL2 (gene 6347); assay: BSK_CASM3C_MCP1: BioMAP Diversity Plus: CASM3C Assay for Monocyte Chemoattractant Protein-1 (MCP1) Biomarker Activity (AID 2283046); conditions: primary human coronary artery smooth muscle cells; actives raise or lower the signal;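 further: MCP-1 level quantified by ELISA 24 h after dosing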
[16] = BSK_CASM3C_Proliferation: Cell Proliferation Assessment in the BioMAP Diversity Plus: CASM3C Assay (AID 2283047); conditions: primary human coronary artery smooth muscle cells;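 further: sulforhodamine B total protein stain as relative cell number at 560 nm; sub-confluent cells exposed 48 h before staining; fitted both ways against DMSO so gain or loss of cell number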
[17] = read-out: Monokine induced gamma interferon (MIG), CXCL9 (gene 4283); assay: BSK_CASM3C_MIG: BioMAP Diversity Plus: CASM3C Assay for Monokine induced gamma interferon (MIG) Biomarker Activity (AID 2283048); conditions: primary human coronary artery smooth muscle cells; actives raise or lower the signal;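 further: MIG protein level measured by ELISA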
[18] = read-out: serum amyloid A (SAA), SAA1 (gene 6288); assay: BSK_CASM3C_SAA: BioMAP Diversity Plus: CASM3C Assay for serum amyloid A (SAA) Biomarker Activity (AID 2283049); conditions: primary human coronary artery smooth muscle cells; actives raise or lower the signal;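 further: SAA protein level quantified by ELISA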
[19] = BSK_CASM3C_SRB: Viability Assessment in the BioMAP Diversity Plus: CASM3C Assay (AID 2283050); conditions: primary human coronary artery smooth muscle cells;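 further: total protein by SRB staining as cytotoxicity measure in parallel cultures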
[20] = read-out: Human Leukocyte Antigen - DR isotype (HLADR), HLA-DRA (gene 3122); assay: BSK_BE3C_HLADR: BioMAP Diversity Plus: BE3C Assay for Human Leukocyte Antigen - DR isotype (HLADR) Biomarker Activity (AID 2283032); conditions: primary human bronchial epithelial cells; actives raise or lower the signal
Outline: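 ELISA read-out of HLA-DR on human lung bronchial epithelial primary cells, measured 24 h post-dosing. Both increases and decreases were scored relative to DMSO vehicle.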

Measured: AC50

CCCCCCCCN(C)CCCCCCCC
not listed: [20]
inactive: all other assays above

CC(O)CC(C)(C)O (stereo not given)
not listed: [20]
inactive: all other assays above

CC1=CC(=O)/C(=C(/C)O)C(=O)O1
not listed: [7] | [20]
inactive: all other assays above

c1ccc(C[n+]2cccc3ccccc32)cc1
active: [3] 30.2 µM
not listed: [20]
inactive: all other assays above

Oc1ccccc1
not listed: [7] | [20]
inactive: all other assays above

O=C(Nc1ccc(Cl)cc1)Nc1ccc(Cl)c(Cl)c1
inactive: [4] | [5] | [11] | [15] | [17]
active: [1] 2.19 µM | [2] 3.48 µM | [3] 2.52 µM | [6] 1.11 µM | [8] 1.1 µM | [9] 12.7 µM | [10] 1.73 µM | [12] 2.81 µM | [13] 12.3 µM | [14] 7.14 µM | [16] 5 µM | [18] 12.6 µM | [19] 10.6 µM

CC[C@H](NC(=O)c1cc(F)ccc1NS(=O)(=O)c1cccc2cccnc12)c1ccccc1
active: [14] 7.05 µM
not listed: [7] | [20]
inactive: all other assays above

Cc1ncc(CO)c(CO)c1O
not listed: [7] | [20]
inactive: all other assays above

CO[C@H]1/C=C/O[C@@]2(C)Oc3c(C)c(O)c4c(O)c(c(/C=N/N5CCN(C)CC5)c(O)c4c3C2=O)NC(=O)/C(C)=C\C=C\[C@H](C)[C@H](O)[C@@H](C)[C@@H](O)[C@@H](C)[C@H](OC(C)=O)[C@@H]1C
active: [16] 4.51 µM
not listed: [7] | [20]
inactive: all other assays above

CC(C)(C)c1cc(/C=C2\SC(N)=NC2=O)cc(C(C)(C)C)c1O
active: [1] 27.4 µM | [2] 26.4 µM | [9] 36.2 µM | [12] 20 µM | [13] 33.3 µM | [14] 29.1 µM | [15] 31.1 µM | [16] 29.1 µM | [17] 32 µM | [18] 31.6 µM | [19] 30.7 µM
inactive: [3] | [4] | [5] | [6] | [8] | [10] | [11]

Cc1cn([C@H]2C[C@H](N=[N+]=[N-])[C@@H](CO)O2)c(=O)[nH]c1=O
not listed: [7] | [20]
inactive: all other assays above

Clc1cc(Cl)c2c(c1)N=C1CCCCCN1C2
not listed: [20]
inactive: all other assays above

CCO[Si](CCCNC(N)=O)(OCC)OCC
not listed: [20]
inactive: all other assays above

CCN(Cc1cccnc1)C(=O)c1cccc(Cl)c1[C@]1(C)C(=O)N(Cc2ccc(OC)cc2OC)c2ccc(Cl)cc21
active: [1] 6.81 µM | [3] 12.1 µM | [6] 3.79 µM | [8] 6.94 µM | [9] 12.3 µM | [12] 29.8 µM | [14] 1.39 µM | [16] 12.6 µM
not listed: [7] | [20]
inactive: all other assays above

OCCO
not listed: [1]
inactive: all other assays above

Cc1cccc2ccccc12
not listed: [20]
inactive: all other assays above
